# Reference: PubChem BioAssay
# Activity calls are given as the source filed them.
# What was measured:
# [1] = target: Albumin (Bos taurus) (UniProt P02769); experiment: bovine serum albumin binders on microarray, profiling panel, artefact control for SMM control protein annotation, biochemical, small-molecule microarray, Alexa647 label, 635/667 nm fluorescence (AID 1118); settings: BSA-A647 binding, fluorescence 635 nm, higher = more signal;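 further: score merges 667 nm emission intensity and signal-to-noise per printed compound spot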
# [2] = small-molecule microarray binders of probe aXIP, primary screen, biochemical, NeuroSMM set, 635/667 nm fluorescence (AID 1119); settings: higher = more signal, called active from +8 up or from −8 down;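 further: probe is the protein aXip251-270 applied at 1 µg/mL to compound-printed slides; binding of probe to printed compounds measured as 667 nm fluorescence plus signal to noise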
# [3] = small-molecule binders of probe aNOTCH3, primary screen, biochemical, small-molecule microarray, 635/667 nm fluorescence (AID 1120); settings: higher = more signal;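 further: probe is a biotin-tagged antibody raised against NOTCH3 rather than NOTCH3 protein; score merges spot fluorescence near 667 nm with spot signal to noise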
# [4] = small-molecule binders of probe aNOTCH2, primary screen, biochemical, small-molecule microarray, 635/667 nm fluorescence (AID 1121); settings: higher = more signal;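 further: score merges feature fluorescence read at 667 nm with its signal to noise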
# [5] = target: Carbonic anhydrase 2 (Homo sapiens) (UniProt P00918); experiment: CAII small-molecule binders, profiling panel, biochemical, small-molecule microarray, Alexa647-labelled CAII (AID 1122); settings: CAII-A647 binding fluorescence, higher = more signal
# [6] = COS7 lysate on small-molecule microarray, probe aHis, 635 nm (AID 1123); settings: COS7 cell lysate, fluorescence, higher = more signal;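 further: z-score combines 667nm fluorescence intensity with signal-to-noise per printed compound spot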
# [7] = compound binding in COS7 lysate, probe aLAP1, primary screen, cell lysate, small-molecule microarray (AID 1124); settings: probe aLAP1, fluorescence, higher = more signal;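 further: lysate comes from COS7 cells expressing LAP1 and is applied at 0.3 µg/mL; score merges spot fluorescence near 667 nm with signal-to-noise over triplicate slides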
# [8] = system: Sam68 (KHDRBS1); experiment: Sam68 small-molecule binders, primary screen, biochemical, small-molecule microarray, 635 nm fluorescence (AID 1125); settings: small-molecule microarray binding, higher = more signal;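 further: score merges 667 nm channel intensity with signal to noise over triplicate slides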
# [9] = system: Chordin-like protein 2 (CHRDL2); experiment: CHRDL2 small-molecule binders, primary screen, biochemical, small-molecule microarray, 635 nm fluorescence (AID 1126); settings: small-molecule microarray binding, fluorescence 635 nm; higher = more signal;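 further: printed compound slides probed with Chrdl2 protein at 4 µg/mL for 1 h at 4 C; score merges 667 nm emission intensity with signal to noise over three replicate slides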
# [10] = target: Concanavalin-A (Canavalia ensiformis) (UniProt P02866); experiment: ConA small-molecule binders, primary screen, artefact control for SMM control protein annotation, biochemical, small-molecule microarray, Alexa647 label, 635 nm (AID 1127); settings: ConA-A647 binding fluorescence, higher = more signal;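 further: z combines 667 nm emission intensity with signal-to-noise across three replicate slides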
# [11] = anti-His antibody binders, primary screen, artefact control for SMM control protein annotation, biochemical, small-molecule microarray, 635 nm fluorescence (AID 1128); settings: anti-His Alexa647 antibody binding, higher = more signal;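 further: score merges feature fluorescence with signal-to-noise for each printed compound spot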
# [12] = system: Human papillomavirus type 1a E7 protein (residues 1-88); experiment: HPV1a E7 small-molecule binders, primary screen, biochemical, small-molecule microarray, residues 1-88, 635 nm (AID 1129); settings: small-molecule microarray binding, fluorescence 635 nm; higher = more signal
# [13] = target: Focal adhesion kinase 1 (Homo sapiens) (UniProt Q05397); experiment: small-molecule microarray binders of FAK, primary screen, biochemical, 635/667 nm fluorescence, BSA, DTT (AID 1130); settings: PTK2 binding, 635 nm fluorescence, higher = more signal;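 further: composite of spot emission at 667 nm and signal to noise over triplicate slides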
# [14] = system: Fibrinogen (Alexa647-labelled); experiment: fibrinogen binders on compound microarrays, profiling panel, artefact control for SMM control-protein annotation, biochemical, small-molecule microarray, 635/667 nm fluorescence (AID 1131); settings: fibrinogen-A647 binding fluorescence, higher = more signal;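 further: z-score merges 667 nm fluorescence with per-spot signal-to-noise over triplicate slides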
# [15] = target: Follistatin (Homo sapiens) (UniProt P19883); experiment: follistatin binders on small-molecule microarrays, primary screen, biochemical, small-molecule microarray, 635/667 nm fluorescence (AID 1132); settings: FST binding, 635 nm fluorescence, higher = more signal
# [16] = target: Fibroblast growth factor 2 (Homo sapiens) (UniProt P09038); experiment: FGF2 binders on small-molecule microarrays, primary screen, biochemical, small-molecule microarray, 635/667 nm fluorescence (AID 1133); settings: small-molecule microarray binding, FGF2, fluorescence 635/667; higher = more signal
# [17] = mitochondrial membrane potential change in A549 cells, profiling panel, cell-based, JC-1 fluorescence, basal, 24 h, 100 nL (AID 1138); settings: higher = more signal;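 further: A549 lung adenocarcinoma cells under basal conditions with no added stimulus; test concentration not given here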
# [18] = system: Lefty1; experiment: Lefty1 binders on small-molecule microarrays, primary screen, biochemical, small-molecule microarray, 635/667 nm fluorescence (AID 1139); settings: small-molecule microarray binding, fluorescence 635/667; higher = more signal
# [19] = system: wheat germ agglutinin (Triticum aestivum), Alexa647-labelled; experiment: wheat germ agglutinin binders on compound microarrays, profiling panel, artefact control for SMM control-protein annotation, biochemical, small-molecule microarray, 635/667 nm fluorescence (AID 1140); settings: WGA-A647 binding, 635 nm fluorescence, higher = more signal;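 further: score merges 667 nm feature emission with signal to noise over triplicate slides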
# [20] = target: Luciferin 4-monooxygenase (Photinus pyralis) (UniProt P08659); experiment: firefly luciferase enzyme inhibitors, primary screen, biochemical, luminescence, purified enzyme, 2006 set (AID 1141); settings: SteadyGlo luminescence, 30 min, higher = more signal, called active from +8 up or from −8 down;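 further: cell-free assay with purified firefly luciferase at 100 ng per well in PBS; test concentration not given here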
# Sequence of Luciferin 4-monooxygenase (Photinus pyralis) (P08659 whole entry, looked up): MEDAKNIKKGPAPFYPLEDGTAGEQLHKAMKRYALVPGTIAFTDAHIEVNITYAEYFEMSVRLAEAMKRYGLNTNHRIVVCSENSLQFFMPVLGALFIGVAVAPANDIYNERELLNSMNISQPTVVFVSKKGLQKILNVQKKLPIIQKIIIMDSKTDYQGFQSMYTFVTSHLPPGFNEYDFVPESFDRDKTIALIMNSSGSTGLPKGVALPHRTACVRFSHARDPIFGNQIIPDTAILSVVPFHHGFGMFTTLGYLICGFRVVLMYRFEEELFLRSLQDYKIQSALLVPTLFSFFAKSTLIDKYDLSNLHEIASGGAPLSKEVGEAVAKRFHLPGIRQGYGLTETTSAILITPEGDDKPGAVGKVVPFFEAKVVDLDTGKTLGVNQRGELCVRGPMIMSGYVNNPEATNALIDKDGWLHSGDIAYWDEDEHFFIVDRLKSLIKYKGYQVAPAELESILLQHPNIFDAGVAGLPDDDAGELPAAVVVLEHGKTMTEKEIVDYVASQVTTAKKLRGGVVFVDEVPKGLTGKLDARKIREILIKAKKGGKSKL
# Sequence of Albumin (Bos taurus) (P02769 whole entry, looked up): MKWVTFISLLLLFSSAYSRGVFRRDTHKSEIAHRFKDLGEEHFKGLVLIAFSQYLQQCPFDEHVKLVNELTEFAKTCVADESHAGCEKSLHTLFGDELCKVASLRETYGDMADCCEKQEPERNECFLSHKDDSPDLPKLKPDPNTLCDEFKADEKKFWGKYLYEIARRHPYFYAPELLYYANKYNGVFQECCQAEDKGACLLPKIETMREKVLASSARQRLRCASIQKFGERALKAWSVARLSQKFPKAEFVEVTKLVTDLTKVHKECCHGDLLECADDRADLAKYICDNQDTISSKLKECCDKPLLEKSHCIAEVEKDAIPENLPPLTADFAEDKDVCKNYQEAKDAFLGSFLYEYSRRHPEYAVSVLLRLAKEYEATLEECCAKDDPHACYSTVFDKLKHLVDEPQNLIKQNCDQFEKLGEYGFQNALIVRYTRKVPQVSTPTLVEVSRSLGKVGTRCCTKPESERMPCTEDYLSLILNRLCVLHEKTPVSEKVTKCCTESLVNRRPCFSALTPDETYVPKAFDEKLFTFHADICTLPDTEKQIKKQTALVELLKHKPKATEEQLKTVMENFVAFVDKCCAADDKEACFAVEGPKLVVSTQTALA
# Sequence of Focal adhesion kinase 1 (Homo sapiens) (Q05397 whole entry, looked up): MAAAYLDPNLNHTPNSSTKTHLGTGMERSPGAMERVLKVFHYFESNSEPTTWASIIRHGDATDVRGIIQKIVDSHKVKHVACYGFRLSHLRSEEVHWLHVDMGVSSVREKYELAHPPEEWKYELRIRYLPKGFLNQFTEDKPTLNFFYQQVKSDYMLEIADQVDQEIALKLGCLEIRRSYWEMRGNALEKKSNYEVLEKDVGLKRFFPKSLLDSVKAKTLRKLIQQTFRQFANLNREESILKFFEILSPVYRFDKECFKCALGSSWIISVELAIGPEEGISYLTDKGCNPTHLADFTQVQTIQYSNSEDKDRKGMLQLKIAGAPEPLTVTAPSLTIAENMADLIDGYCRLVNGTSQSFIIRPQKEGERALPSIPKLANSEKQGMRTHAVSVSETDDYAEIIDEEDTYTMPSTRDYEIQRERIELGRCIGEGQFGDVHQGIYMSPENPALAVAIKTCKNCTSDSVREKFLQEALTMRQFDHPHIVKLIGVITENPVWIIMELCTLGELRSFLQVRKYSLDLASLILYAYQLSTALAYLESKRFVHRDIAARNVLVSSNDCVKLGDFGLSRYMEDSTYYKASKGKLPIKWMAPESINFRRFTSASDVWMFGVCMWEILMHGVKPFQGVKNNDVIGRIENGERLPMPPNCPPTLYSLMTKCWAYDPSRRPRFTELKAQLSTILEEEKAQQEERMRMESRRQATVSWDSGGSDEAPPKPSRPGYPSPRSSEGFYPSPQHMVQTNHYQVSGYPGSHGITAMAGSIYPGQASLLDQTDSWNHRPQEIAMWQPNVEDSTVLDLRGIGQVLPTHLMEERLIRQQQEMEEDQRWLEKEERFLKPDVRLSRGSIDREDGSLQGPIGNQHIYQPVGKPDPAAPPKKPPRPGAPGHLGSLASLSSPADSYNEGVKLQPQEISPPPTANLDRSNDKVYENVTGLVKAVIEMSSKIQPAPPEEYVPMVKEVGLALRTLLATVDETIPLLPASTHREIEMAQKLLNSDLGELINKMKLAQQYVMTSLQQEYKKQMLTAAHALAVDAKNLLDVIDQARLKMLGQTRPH
# Sequence of Follistatin (Homo sapiens) (P19883 whole entry, looked up): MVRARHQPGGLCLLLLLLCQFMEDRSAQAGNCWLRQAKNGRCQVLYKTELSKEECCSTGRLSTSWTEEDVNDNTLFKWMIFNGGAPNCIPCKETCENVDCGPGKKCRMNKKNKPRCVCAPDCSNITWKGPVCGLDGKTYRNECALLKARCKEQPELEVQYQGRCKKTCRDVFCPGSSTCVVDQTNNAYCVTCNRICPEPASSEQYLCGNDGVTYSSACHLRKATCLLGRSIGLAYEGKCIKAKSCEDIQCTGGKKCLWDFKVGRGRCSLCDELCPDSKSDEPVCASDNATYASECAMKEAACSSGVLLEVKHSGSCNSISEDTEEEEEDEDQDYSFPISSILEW
# Sequence of Fibroblast growth factor 2 (Homo sapiens) (P09038 whole entry, looked up): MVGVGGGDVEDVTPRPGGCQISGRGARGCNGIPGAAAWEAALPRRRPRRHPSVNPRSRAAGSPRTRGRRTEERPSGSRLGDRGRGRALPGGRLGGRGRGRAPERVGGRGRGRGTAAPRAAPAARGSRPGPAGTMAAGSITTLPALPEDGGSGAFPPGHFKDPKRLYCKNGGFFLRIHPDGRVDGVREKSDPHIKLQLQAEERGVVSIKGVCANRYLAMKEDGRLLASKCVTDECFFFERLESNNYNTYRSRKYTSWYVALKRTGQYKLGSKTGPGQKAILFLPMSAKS
# Sequence of Concanavalin-A (Canavalia ensiformis) (P02866 whole entry, looked up): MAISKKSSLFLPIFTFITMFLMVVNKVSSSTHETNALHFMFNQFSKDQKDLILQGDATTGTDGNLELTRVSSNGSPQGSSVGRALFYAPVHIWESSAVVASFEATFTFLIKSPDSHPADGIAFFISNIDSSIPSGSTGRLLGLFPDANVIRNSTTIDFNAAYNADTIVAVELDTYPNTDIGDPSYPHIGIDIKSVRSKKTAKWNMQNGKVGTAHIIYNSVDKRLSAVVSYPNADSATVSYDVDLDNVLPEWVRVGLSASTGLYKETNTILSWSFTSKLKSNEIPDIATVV
SMILES,composite z-score [1],composite Z-score [2],composite z-score [3],composite z-score [4],composite z-score [5],composite z-score [6],composite z-score [7],composite z-score [8],composite z-score [9],composite z-score [10],composite z-score [11],composite z-score [12],composite z-score [13],composite z-score [14],composite z-score [15],composite z-score [16],z-score [17],composite z-score [18],composite z-score [19],z-score [20]
[N-]=[N+]=Nc1ccccc1C[C@]1(C(=O)NCCN2CCOCC2)COC(c2ccc(OCCCO)cc2)=N1,0.18,-0.34 (inactive),-0.0745,0.0328,0.348,1.87,1.26,1.15,0.376,1.1,1.34,1.26,0.696,0.649,1.02,1.04,2.08,-0.494,0.607,-2.91 (inactive)
CO[C@H]1O[C@H](CO)[C@@H](OC(=O)Nc2ccccc2)[C@H](OC(=O)c2cc3ccccc3[nH]2)[C@H]1OC(=O)c1cc2ccccc2[nH]1,0.124,1.12 (inactive),-0.0368,-0.0166,0.793,0.68,0.94,0.396,0.132,0.282,0.568,0.181,0.353,0.475,1.13,1.61,0.132,0.532,0.562,-0.378 (inactive)
CC#CCO[Si](C#Cc1ccccc1)(C(C)C)C(C)C,-1.33,-0.197 (inactive),-0.365,-0.156,-0.624,-0.445,-0.353,-1.18,-0.913,-1.46,-1.71,-1.42,-0.357,-0.965,-0.711,0.0353,-1.01,-0.531,-0.874,0.741 (inactive)
CC(C)(C)OC(=O)COc1cccc(C(=O)CCN2CCOCC2)c1,0.217,0.784 (inactive),-0.0119,-0.074,-0.382,0.258,-0.281,0.656,0.309,-0.244,-0.413,0.355,-0.272,0.226,-0.35,-0.284,0.583,-0.57,-0.0945,-2.13 (inactive)
CCCCCN1CC=CC23O[C@@H]4/C=C\CCC(C)OC(=O)C4[C@H]2C(=O)N(C(CO)C(C)C)[C@@H]3C1=O (stereo not given in full),0.157,0.141 (inactive),-0.247,-0.182,0.824,0.337,0.57,0.132,-0.461,0.192,1.03,-0.46,1.94,-1.41,0.032,-0.318,-0.87,0.287,1.41,0.551 (inactive)
